Laboratory results reported in PubChem BioAssay.
Activity calls are given as the source filed them.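 The calls were made as follows: active = inhibition above the hit cutoff set in the earlier primary screen (cut at about 27% in these data); inactive = the rest.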

Each compound was assayed against Protein phosphatase methylesterase 1 (Homo sapiens) (UniProt Q9Y570) (assay: PME-1 inhibitor activity retest, confirmation, biochemical, fluorescence polarization, FP-Rh probe, triplicate (AID 2171;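 also: 0% = enzyme with DMSO and 100% = wells lacking PME-1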)). Details: recombinant PME-1, FP-Rh probe fluorescence polarization; at 5.9 µM; active compounds read high.
Sequence of Protein phosphatase methylesterase 1 (Homo sapiens) (Q9Y570 whole entry, looked up): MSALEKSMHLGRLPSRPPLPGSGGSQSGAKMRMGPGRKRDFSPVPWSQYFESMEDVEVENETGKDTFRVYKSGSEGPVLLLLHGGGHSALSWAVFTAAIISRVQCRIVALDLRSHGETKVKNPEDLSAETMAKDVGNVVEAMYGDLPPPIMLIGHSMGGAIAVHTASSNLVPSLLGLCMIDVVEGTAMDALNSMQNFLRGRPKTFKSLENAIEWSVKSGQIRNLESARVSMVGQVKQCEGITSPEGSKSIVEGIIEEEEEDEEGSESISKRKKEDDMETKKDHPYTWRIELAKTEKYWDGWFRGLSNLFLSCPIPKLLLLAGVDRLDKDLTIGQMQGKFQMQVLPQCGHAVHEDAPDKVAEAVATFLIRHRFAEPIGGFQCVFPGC

Row | SMILES | inhibition
1 | COc1ccc2noc3c2c1C(=O)c1ccccc1-3 | 22.2% (inactive)
2 | COc1ccc(/C=c2\s/c(=C/C(=O)c3ccc(C)cc3)[nH]c2=O)c(OC)c1 | 18.9% (inactive)
3 | O=[N+]([O-])c1ccccc1/C=C/C=N/Nc1ccc(S(=O)(=O)Nc2ccc(Cl)cc2)cc1[N+](=O)[O-] | 14.2% (inactive)
4 | CC(C)=NNc1nc2sc3c(c2c(=O)[nH]1)CC(C)(C)OC3 | 14.6% (inactive)
5 | O=c1cc(-c2ccccc2Cl)oc2c(NS(=O)(=O)c3cc(Cl)cc(Cl)c3O)ccc(O)c12 | 47.1% (active)
6 | CCOC(=O)c1ccc(NC(=O)Nc2ccc3c4c(cccc24)C(=O)N3CC)cc1 | 16.2% (inactive)
7 | Cc1nn(-c2ccccc2)c(Cl)c1/C=N/Nc1ccc(S(=O)(=O)Nc2ccccc2C(=O)O)cc1[N+](=O)[O-] | 22.1% (inactive)
8 | Nc1ccc(N2CCCCC2)c2nonc12 | 11.3% (inactive)
9 | C/C(=C\c1ccc2c(c1)OCO2)C1Nc2cccc3cccc(c23)N1 | 28.5% (active)
10 | COc1ccc2nc(-n3c(O)c(C4=c5ccccc5=NC4=O)[nH]c3=S)sc2c1 | 45.8% (active)
11 | Cn1c2ccccc2c2cc(/C=N/NC(=O)c3ccc(O)cc3O)ccc21 | 23% (inactive)
12 | N#CC/C(N)=N/Nc1nc2ccccc2nc1Cc1ccccc1 | -1.36% (inactive)
13 | Cc1c(O)ccc(/C(Cc2ccc3ccccc3n2)=N\O)c1O | 53.5% (active)
14 | CC(C)c1ccc2[nH]c(O)c(N=NC(=O)c3cccc(S(=O)(=O)N4CCCCC4)c3)c2c1 | 58.3% (active)
15 | CC(C)N(C(=O)Nc1ccc2nsnc2c1)C(C)C | 20.8% (inactive)
16 | COc1cc(/C=N/Nc2nc(-c3ccc(S(=O)(=O)N(C)C)cc3)cs2)ccc1O | 19.7% (inactive)
17 | O=C(N=Nc1c(O)[nH]c2ccccc12)c1cccs1 | 42.6% (active)
18 | O=C(CNc1ccccc1)N/N=C/c1c(O)ccc2ccccc12 | 17.1% (inactive)
19 | O=c1cc(N2CCCCC2)c(-c2ccccc2)nn1Cc1c(Cl)cccc1Cl | 25.3% (inactive)
20 | COC(=O)c1ccc(Sc2ccccc2NS(=O)(=O)c2ccc(C)cc2)nc1 | 25.9% (inactive)

Row | SMILES | inhibition
21 | O=C(O)COc1ccccc1/C=N/Nc1ccc(S(=O)(=O)Nc2ccc(Cl)cc2)cc1[N+](=O)[O-] | 62.7% (active)
22 | O=C(CNc1ccc2ccccc2c1)N/N=C/c1ccc(OC(=O)/C=C/c2ccco2)cc1 | 11.7% (inactive)
23 | COc1ccc2ccccc2c1C(O)c1nccn1C (stereo not given) | 23.1% (inactive)
24 | O=C(CNc1cccc2ccccc12)N/N=C/c1cccc(Oc2ccccc2)c1 | 31.1% (active)
25 | CCC(=Nc1ccc(N)cc1)C1=C(O)C(C(=O)OC)C(C)(C)CC1=O (stereo not given) | 2.34% (inactive)
26 | CSc1ccc(C2Nc3cccc4cccc(c34)N2)cc1 | 36.5% (active)
27 | COc1ccc(S(=O)(=O)N(C)C)cc1NC(=O)Cc1c[nH]c2ccccc12 | 85% (active)
28 | COc1ccc(S(=O)(=O)N2CCCCCC2)cc1NC(=O)Cc1cc(OC)c(OC)c(OC)c1 | 64% (active)
29 | CCc1ccc(OC)c(S(=O)(=O)Nc2ccc(Cc3ccncc3)cc2)c1 | 31.8% (active)
30 | O=C(N/N=C/c1c(Cl)[nH]c2ccccc12)c1ccc2c(c1)OCCO2 | 20.6% (inactive)
31 | O=C(N/N=C/c1c[nH]c2ccccc12)c1ccc([N+](=O)[O-])cc1Cl | 20.6% (inactive)
32 | O=C1c2cccc3c(N4CCCCC4)ccc(c23)C(=O)N1c1cccc(O)c1 | -13.8% (inactive)
33 | COc1cc2c(c(OC)c1OC)-c1ccc(NC(=O)c3ccc(F)cc3)c(=O)cc1[C@@H](NC(C)=O)CC2 | 0.65% (inactive)
34 | CCOc1ccccc1/C=C(\C#N)C(=O)Nc1cccc(C(=O)O)c1 | 5.46% (inactive)
35 | O=C1Nc2ccc(Br)cc2C12NNc1ccccc1O2 (stereo not given) | 38.5% (active)
36 | Oc1ccc(Br)cc1-c1nc2cnccn2c1NC1CCCC1 | 21.4% (inactive)
37 | N#CCC(=O)Nc1ccc(C(=O)OCC(=O)Nc2ccccc2Sc2ccccc2)cc1 | -19% (inactive)
38 | Cc1cc(C(=O)N/N=C/c2cccc([N+](=O)[O-])c2)c(C)n1-c1ccccc1 | -3.77% (inactive)
39 | COc1ccc(-c2cc(C(=O)N3CCN(C(=O)c4ccccc4F)CC3)[nH]n2)cc1 | 21.7% (inactive)
40 | c1ccc2sc(Nc3nc4cc5c(cc4s3)OCO5)nc2c1 | 49.7% (active)
